# Assay outcomes: PubChem, several laboratories
# 697 NFkB inh = lowers PMA/ionomycin-induced NF-kB signal in 697 B cells; 697 B-cell NF-kB luciferase reporter, 16 h; inhibition, % at 4 µM; actives 0.33% (n = 330,000); AID 435022; in the data active = inhibition above about 35%
# Jurkat NFkB inh = lowers PMA/ionomycin-induced NF-kB signal in Jurkat cells; PMA/ionomycin-induced NF-kB luciferase reporter, luminescence; inhibition, % at 4 µM; actives 0.53% (n = 330,000); in the data active = inhibition above about 50%
# esBAF inh = inhibitors of esBAF chromatin remodeling in mouse ES cells. Bmi1-luciferase knock-in reporter, 24 h; 100% = twice the neutral-well signal. reporter increase, % at 12.5 µM. actives 2% (n = 350,000); in the data active = activation above about 40%;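 note: 0% = median of the plate's neutral control wells and 100% = double that signal; a rise in the Bmi1 reporter signal indicates esBAF inhibition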
# Gli-Sufu antag = blocks Gli-Sufu signaling in a luciferase reporter; actives 0.74% (n = 340,000); Sufu-KO-LIGHT fibroblasts, Gli luciferase reporter luminescence; inhibition, % at 5 µM;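 active = inhibition above about 55%, limit read from the data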;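 note: 0% = DMSO-treated cells and 100% = wells with medium but no cells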
# SMARCA2 act = increases SMARCA2 function in MMTV reporter cells | MG213 cells, MMTV-luciferase reporter, dexamethasone, overnight | activation, % at 9.1 µM | actives 1% (n = 370,000); in the data active = activation above about 7.8%;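 note: 0% = vehicle wells and 100% = reference activator wells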
# SMARCA2 act conf = SMARCA2 activation, confirmation screen; shares compounds with SMARCA2 act; MG213 cells, MMTV-luciferase with dexamethasone, luminescence, overnight; MG213 cells expressing E1A, Rb sequestered; DMSO wells 0%, reference activator 100%; activation, % at 9.1 µM; actives 30% (n = 3,500); AID 652260;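 active = activation above its plate's cutoff, the mean activation of tested wells plus 3 SD, cut at about 7.9% in these data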
# VP16 Luc act = activates GAL4-VP16 luciferase, flagging SMARCA2 activator hits. activation, % at 9.1 µM. AID 686939. actives 41% (n = 3,500). shares compounds with SMARCA2 act. HEK293 GAL4-VP16 pG5luc reporter, luciferase luminescence; scaled: DMSO wells 0%, SAHA wells 100%;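 active = activation above the solvent-only control well mean plus 3 SD, averaged across control plates, cut at about 5.2% in these data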
# * = called active by the depositor; · = no result shown. Hits are enriched below; roughly 3.3% of the tested compounds scored in any of these assays.
SMILES,697 NFkB inh,Jurkat NFkB inh,esBAF inh,Gli-Sufu antag,SMARCA2 act,SMARCA2 act conf,VP16 Luc act
C/C(=N/OCc1ccc(Br)cc1)c1ccccn1,-153,-119,6,-124,9.1*,7,8.7*
CCOc1ccccc1NS(=O)(=O)c1ccc2c(c1)n(C)c(=O)c(=O)n2C,4,19,·,3,12*,3,1
CCN(CC(=O)Nc1cccc(OC)c1)C(=O)c1ccc(C)s1,8,7,2,1,8.2*,1,3
Cc1csc(NC(=O)c2nc3nccc(C)n3n2)n1,-55,-43,21,-33,8.6*,4,4
C/C(=N\NC(=O)c1cccc(C)c1)c1cccc(NC(=O)c2ccco2)c1,11,-17,-12,-8,11*,3,1
O=C(COC(=O)c1cccc(NC(=O)c2ccco2)c1)c1ccc(Br)cc1,-69,-23,21,-50,8.1*,9.5*,4
CC(=O)c1sc(NC(=O)c2cccc(C)c2)nc1C,-102,-67,·,-77,7,·,·
COc1ccc(N/C=C2\CCOC2=O)cc1,11,2,13,-2,-4,·,·
CC(C)C#Cc1ccc2c(c1)O[C@H](CN(C)Cc1cccnc1)[C@H](C)CN([C@H](C)CO)S2(=O)=O,·,·,4,·,·,·,·
CNS(=O)(=O)c1ccc(NC(=S)Nc2ccc3c(c2)OCO3)cc1,-5,-13,·,-5,9.0*,3,0
COc1ccc(-c2cnc3c(NC=O)cc(-c4ccc(F)cc4)cn23)cc1OC,·,·,-40,·,15*,14*,6.3*
O=C1NC2c3c(Cl)sc(Cl)c3C(=O)C2O1 (configuration not stated),·,·,6,8,15*,9.0*,1
O=C(C[C@@H]1CC[C@@H](NS(=O)(=O)c2ccccc2)[C@@H](CO)O1)NCc1ccccc1F,·,·,-6,·,·,·,·
Cc1cccc(NC(=O)COc2ccc3c(c2)CCC3)n1,-3,-42,10,-4,9.7*,6,5.5*
Clc1cccc(Cc2c(-c3ccco3)nc3c4ccccc4ccn23)c1,·,·,·,·,24*,12*,10*
C[C@@H]1CN([C@@H](C)CO)C(=O)c2cc(NS(=O)(=O)c3ccc(Cl)cc3)ccc2O[C@@H](C)CCCCO[C@H]1CN(C)C(=O)c1ccccc1,·,·,-2,·,·,·,·
Cc1ccc(NCc2cccnc2)cc1,30,-3,3,-1,1,·,·
CCCNC(=O)C(=O)N/N=C/c1ccc(OCc2ccccc2)cc1,-2,-4,-1,-17,0,·,·
O=S(=O)(NCC1COc2ccccc2O1)c1ccc2ccccc2c1 (configuration not stated),12,-1,·,1,-4,·,·
CCCC(=O)Nc1ccc2c(c1)OC[C@@H](C)N(C(=O)CC)C[C@H](C)[C@H](OC)CN(C)C2=O,·,·,2,·,·,·,·
O=C(N[C@@H]1CC[C@H](CCNS(=O)(=O)c2ccc(F)cc2)O[C@@H]1CO)C1CC1,·,·,1,·,·,·,·
CCNC(=O)C[C@@H]1C=C[C@H](NC(=O)C2CCOCC2)[C@@H](CO)O1,·,·,-2,·,·,·,·
O=C(NN=C1CCCCCCC1)c1ccc(F)cc1,16,-3,·,2,3,·,·
COC(=O)c1c(-c2cccnc2)csc1NC(=O)c1ccc2c(c1)OCO2,-175,-130,·,-91,9.4*,7,15*
Cc1ccc(-n2nc3c(c2NC(=O)c2ccco2)CS(=O)(=O)C3)cc1C,6,14,-8,0,8.8*,4,1
SMILES,697 NFkB inh,Jurkat NFkB inh,esBAF inh,Gli-Sufu antag,SMARCA2 act,SMARCA2 act conf,VP16 Luc act
COc1ccccc1C(=O)n1nc(C)cc1C,16,7,-3,-1,-1,·,·
COc1ccc(OC)c(N)c1,7,8,·,-5,-1,·,·
C[C@H](CO)N1C[C@H](C)[C@H](CN(C)S(=O)(=O)c2cccs2)Oc2c(NS(=O)(=O)c3ccccc3)cccc2C1=O,·,·,-5,·,·,·,·
COc1ccc(-c2nn3c(-c4n[nH]c5c4CCC5)nnc3s2)cc1,·,·,·,·,-1,·,·
C/C(Nc1cccc(F)c1)=C(/C#N)C(N)=O,8,6,7,-1,8.3*,-3,0
COc1ccc2c(CC(=O)Nc3ncc(C)s3)coc2c1,-40,-54,·,-107,29*,42*,4
Nc1nnc(-c2ccc(Cl)cc2Cl)s1,-44,-30,·,-18,12*,6,8.2*
CCOc1ccc(OCc2ccc(C(=O)Nc3ccc(Cl)cn3)o2)cc1,-103,8,11,-46,10*,4,3
CC(C)NC(=O)N[C@@H]1CC[C@@H](CCn2cc(-c3ccccc3)nn2)O[C@@H]1CO,·,·,-1,·,·,·,·
CCCNC(=O)[C@@H]1N[C@@H]2c3ccc(C4=CCCCC4)c(=O)n3C[C@@H]2[C@H]1CO,·,·,-3,·,·,·,·
COc1ccc([C@H]2N[C@]3(CCCN(Cc4ccco4)C3=O)[C@H]3C(=O)N(Cc4ccccc4)C(=O)[C@@H]23)cc1,·,·,-4,·,9.0*,-4,0
CN1Cc2nnn(CC3CCCCC3)c2-c2ccccc2S1(=O)=O,·,·,·,·,8.2*,2,0
C[C@@H]1CN([C@H](C)CO)C(=O)Cc2cc(NC(=O)Nc3ccc(F)cc3)ccc2O[C@H]1CN(C)S(=O)(=O)c1cn(C)cn1,·,·,1,·,·,·,·
CO[C@@H]1CC[C@H]2CCN(C)C(=O)C[C@@H](c3ccccc3)CN(C)C(=O)c3cccc(C#N)c3OC[C@@H]1O2,·,·,0,·,·,·,·
CC(C)c1ccc(/C=N/NC(=O)CC(=O)NC2CCCCC2)cc1,-4,7,-1,-3,8.4*,0,1
C[C@@H]1CN([C@@H](C)CO)C(=O)c2cc(C#C[C@@H](C)O)cnc2O[C@@H]1CN(C)Cc1cccc(F)c1,·,·,2,·,·,·,·
O=C(COn1nnc2ccccc21)NCC1CCCCC1,-69,-23,53*,-29,8.8*,6,4
COc1cccc(-c2cc(NC=O)c3ncc(-c4ccc(OC)c(OC)c4)n3c2)c1,·,·,-21,·,12*,11*,5
O=C(NCC1CC1)[C@H]1[C@H](CO)[C@H]2Cn3c(cccc3=O)[C@@H]1N2C(=O)c1cccnc1,·,·,1,·,·,·,·
O=C1C(=Cc2cccs2)Oc2ccccc21,·,·,4,-5,8.7*,1,1
Cn1ncc2c(Nc3ccc(O)cc3)nc(Cl)nc21,-1,-5,-3,19,18*,5,2
